Screens as filed in PubChem.
An excerpt weighted towards active compounds, which were near 4% of everything screened.
ADAM10 inh = ADAM10 inhibition, QFRET primary screen; O14672; recombinant ADAM10, EDANS/DABCYL FRET peptide cleavage, 3 h; inhibition, % at 7 µM; actives 0.62% (n = 370,000);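 active = inhibition above a per-campaign cutoff equal to the mean of compounds falling between control-based bounds plus 3 SD, cut at about 20% in these data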;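 also: 0% = DMSO wells while the 100% control is not disclosed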
aDG glyco up = increases alpha dystroglycan glycosylation | Pro5-aDG cells, alpha-DG glycosylation AlphaScreen (IIH6); 0% Pro5, 100% B10-LARGE cell signal | actives 0.22% (n = 360,000) | activation, % at 10 µM | AID 624168;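 active = activation of at least 8% versus controls, or a plate z-score of at least 8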;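 also: Pro5 are CHO cells carrying HIG-tagged alpha-DG that lacks glycosylation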
ADAM17 inh = inhibitors of human ADAM17. recombinant ADAM17, EDANS/DABCYL FRET peptide cleavage. inhibition, % at 6.95 µM. actives 0.83% (n = 370,000). AID 720648;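 active = inhibition above the mean of compounds lying between control limits plus 3 SD, set per campaign, cut at about 8.5% in these data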;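 also: 0% = DMSO-only wells as the low control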
NR3A LBD binder = NR3A (human) ligand-binding domain modulation; actives 2.5% (n = 340,000); AID 1259313; NR3A LBD differential scanning fluorimetry, Tm shift; 0% = protein alone, 100% = glycine-bound protein; Tm shift relative to glycine control, % at 25 µM;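 active = melting temperature shift of at least 10% of the positive control shift, at one fixed dose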
FAS TE block = blocks the thioesterase domain of human fatty acid synthase; P49327; recombinant FAS-TE, OMFH fluorogenic substrate, fluorescence endpoint; inhibition, % at 15 µM; actives 0.67% (n = 360,000); AID 602261;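 active = compounds whose normalised, plate-corrected inhibition of enzyme fluorescence in the single-dose primary screen is 50% or more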;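 also: 0% = DMSO with enzyme and 100% = substrate without enzyme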
Active calls of the source: *; i = inactive; nt = no result given.

SMILES | ADAM10 inh | aDG glyco up | ADAM17 inh | NR3A LBD binder | FAS TE block
COc1c(CC=C(C)C)c(O)cc2oc(=O)c3c4ccc(O)cc4oc3c12 | nt | 0 | nt | 10 | 0
COc1cccc(OC)c1C(=O)Nc1nc(COc2ccccc2)cs1 | 4 | 1 | -1 | 23* | 14
O=c1c2ccccc2[nH]c2ccc(F)cc12 | i | 1 | i | 11* | -1
COc1cccc2sc(NC(=O)c3ccc(Br)s3)nc12 | -4 | 0 | -5 | 11* | 3
COc1ccc(NS(=O)(=O)c2ccc(N3CCCC3)c(NC(=S)Nc3ccc(SC(F)F)cc3)c2)cc1 | 9 | 2 | 4 | 12* | 27
O=C(COc1ccccc1)NC(NC(=S)Nc1ccccc1O)C(Cl)(Cl)Cl (configuration not stated) | 11 | 0 | 1 | 5 | 3
CCOc1ccccc1OCCCCOc1ccccc1F | 1 | 0 | -3 | 25* | 11
CC(=O)c1ccc(N2CCN(C(=O)Nc3ccc(F)cc3)CC2)cc1 | nt | 0 | nt | nt | -4
CC(C)NC(=O)Nc1ccc2c(c1)C(=O)N([C@H](C)CO)C[C@H](C)[C@@H](CN(C)C(=O)Nc1ccc(C(F)(F)F)cc1)O2 | -6 | 0 | 6 | -3 | 0
CCOc1ccc(NC(=O)c2sc3nc(C)nc(N4CCOCC4)c3c2C)cc1 | 4 | 0 | 1 | 16* | 4
COc1ccc(-c2nc(SCC(=O)Nc3cccc(S(N)(=O)=O)c3)n[nH]2)cc1 | -8 | 0 | -5 | 11* | -5
C[C@@H]1CN([C@@H](C)CO)C(=O)Cc2cc(NC(=O)Nc3ccc(F)cc3)ccc2O[C@@H]1CN(C)Cc1ccc(Cl)c(Cl)c1 | 34* | 3 | 13* | 18* | 21
Cc1cccc(-c2cccc3c4c([nH]c23)[C@@H]2C[C@H](N(C)C(=O)Nc3ccccc3C)[C@H]([C@H](C)O)C(=O)N2CC4)c1 | -31 | nt | -9 | nt | nt
Cc1ccc(C(=O)CSc2ccccn2)cc1 | 8 | 0 | 2 | 11* | -3
COc1ccc(-c2csc(Nc3cc(C)ccn3)n2)cc1C | 4 | 0 | 5 | 8 | 16
O=C(CN1CCOCC1)NNC(=S)Nc1ccc(Cl)cc1 | 5 | 0 | -2 | -2 | -6
O=C(CSc1nc2cc3ccccc3cc2[nH]1)Nc1ccc(F)cc1 | 16 | 0 | 6 | 17* | 3
O=C(c1ccccc1)N1N=C(c2cccs2)CC1c1ccccc1O (configuration not stated) | 12 | 0 | 4 | -3 | 13
O=C(OCc1ccccc1)/C(=C/c1ccccc1Cl)NC(=O)c1ccco1 | 12 | 0 | 6 | 15* | 15
FC(F)(F)Sc1ccc(NC(=S)NCc2ccccc2)cc1 | 20 | 0 | 6 | 20* | 30
CCOc1cc(/C=N/NC(=O)Cn2nc([N+](=O)[O-])cc2C)cc(Br)c1OCc1ccccc1C | -5 | -1 | -6 | 13* | 18
COCCn1cnc2c1c(=O)n(CC(=O)Nc1cc(C)on1)c(=O)n2Cc1ccccc1 | -5 | 0 | -2 | 11* | -3
O=S(=O)(c1ccc(NC(=S)Nc2ccc(OC(F)F)cc2)cc1)N1CCOCC1 | -12 | 0 | -3 | 26* | 8
CC(C)CNC(=O)c1ccccc1NC(=O)c1ccc(CN2CCOCC2)cc1 | -7 | 0 | -1 | 4 | 1
Cc1ccc(CN2CCC[C@]3(N[C@H](c4ccc(C(F)(F)F)cc4)[C@@H]4C(=O)N(C)C(=O)[C@@H]43)C2=O)cc1 | -4 | 0 | -2 | nt | 2
O=C(O)c1cccc2c1-c1ccc(Cl)cc1C2=O | -2 | 0 | -5 | 14* | -3
COc1cccc(NC(=O)c2ccccc2NC(=O)c2ccncc2)c1 | 2 | 0 | 1 | 0 | 1
Fc1cccc(/C=N/Nc2ccccn2)c1 | 4 | 0 | 2 | 13* | -1
CC(C)Cc1cc(CN2CCCC(CO)(Cc3cccc(Cl)c3)C2)[nH]n1 (configuration not stated) | 1 | 0 | 1 | -1 | 5
CC(=O)Nc1ccc(NC(=O)CSc2nnc(NC(=O)c3ccc(Br)o3)s2)cc1 | -8 | 0 | -1 | 16* | -2
